Test results from PubChem BioAssay (NCATS).
Results filed as inconclusive are left out. A call without a number means that no potency is given here. Activity calls are given as the source filed them. Calls come from the whole dose curve; as a rule, active = well fitted inhibition curve with a large enough effect; inconclusive = small, poorly fitted or top-dose-only effect; inactive = flat fitted curve, though single readings scatter.

system: HEK293T; test: qHTS assay to identify novel small-molecules to repurpose for Merkel cell carcinoma treatment (AID 1296009); conditions: MCC and control cell lines, CellTiter-Glo viability, 72 h; at 44.8 µM (top of the series) unless noted; note: nearly all actives have a fitted effect of over 60% in size
Procedure, shortened: (§1)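 72 hr, 37 degree celsius; NPC 8-pt / MIPE 11-pt dose response; compound pinned in DMSO; CellTiter-Glo, 10 min RT, luminescence; normalized to no-cell and DMSO controls.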

SMILES	outcome
Cc1ccc(-c2ccccc2C#N)cc1	inactive
COC(=O)/C=C(/C)N	inactive
CN1N=C(C(N)=O)CCC1=O	inactive
CC(NC(CCc1ccccc1)C(=O)O)C(=O)N1C(=O)N(C)CC1C(=O)O (centres undefined)	inactive
CN(C)CCN1CCN(c2cccc(Cl)c2)C1=O	inactive
Cc1cc(O)c(C)c(C)c1O	inactive
COC(=O)c1cc(Cl)ccc1OC	inactive
COc1ccc(CCC(C)=O)cc1	inactive
CCCC(=O)Nc1ccc(O)c(C(C)=O)c1	inactive
Cc1ccc(C(C)OC(=O)C2(C)CCC(C(=O)O)C2(C)C)cc1 (centres undefined)	inactive
O=C(C1CCCCC1)N1CC(=O)N2CCCc3ccccc3C2C1 (centres undefined)	inactive
O=C(O)/C=C(\CC(=O)O)C(=O)O	inactive
CC(C)(C)C(=O)OCOC(=O)C1N2C(=O)CC2S(=O)(=O)C1(C)C (centres undefined)	inactive
Cc1c(N)cccc1C(F)(F)F	inactive
CC(CC(C#N)(c1ccccc1)C(C)C)N(C)C (centres undefined)	inactive
CC(C)(C)c1nnc(NS(=O)(=O)c2ccccc2)s1	inactive

SMILES	outcome
Oc1ccccc1-c1nnco1	inactive
NS(=O)(=O)c1ccc(N2CCCCS2(=O)=O)cc1	inactive
Cc1ccc2ccc(Cl)cc2n1	inactive
Cc1cccc(C)c1NC(=O)c1cc(S(N)(=O)=O)c(Cl)cc1O	inactive
CC(=O)OCC(=O)[C@@]1(O)[C@H](OC(C)=O)C[C@H]2[C@@H]3CCC4=CC(=O)C=C[C@]4(C)[C@@]3(F)[C@@H](O)C[C@@]21C	inactive
CCN(CC)C(=O)C1CN2CCc3cc(OC)c(OC)cc3C2CC1OC(C)=O (centres undefined)	inactive
COC(=O)CCCCC(CCSS/C(CCO)=C(\C)N(C=O)Cc1cnc(C)nc1N)SC(C)=O (centres undefined)	inactive
COc1ccc(/C(C)=C/C(=O)O)c(OC)c1	inactive
OC1(c2ccc(Cl)cc2)CCNCC1	inactive
Cc1oc(-c2ccccc2)nc1CCC(=O)c1ccc(CC2SC(=O)NC2=O)cc1 (centres undefined)	inactive
CCN(CC)CC(=O)Oc1ccc(NC(C)=O)cc1	inactive
CCCCCC[C@@H](CCC)C(=O)O	inactive
CC(=O)c1ccc(O)c(C(N)=O)c1	inactive
COC(=O)/C=C\C(=O)OC	inactive
COc1cc(OC)nc(O[C@H](C(=O)O)C(OC)(c2ccccc2)c2ccccc2)n1	inactive
C[C@H]1C[C@@H]2[C@H]([C@@H](O)C[C@@]3(C)[C@H]2CC[C@]3(O)C(=O)CO)[C@@]2(C)C=CC(=O)C=C12	inactive

system: MCC-13; test: as above; conditions: MCC and control cell lines, CellTiter-Glo viability, 72 h; series mostly up to 46 µM
Procedure, shortened: as §1

SMILES	Potency
Cc1ccc(-c2ccccc2C#N)cc1	inactive
COC(=O)/C=C(/C)N	inactive
CN1N=C(C(N)=O)CCC1=O	inactive
CC(NC(CCc1ccccc1)C(=O)O)C(=O)N1C(=O)N(C)CC1C(=O)O (centres undefined)	inactive
CN(C)CCN1CCN(c2cccc(Cl)c2)C1=O	inactive
Cc1cc(O)c(C)c(C)c1O	inactive
COC(=O)c1cc(Cl)ccc1OC	inactive
COc1ccc(CCC(C)=O)cc1	inactive
CCCC(=O)Nc1ccc(O)c(C(C)=O)c1	inactive
Cc1ccc(C(C)OC(=O)C2(C)CCC(C(=O)O)C2(C)C)cc1 (centres undefined)	inactive
O=C(C1CCCCC1)N1CC(=O)N2CCCc3ccccc3C2C1 (centres undefined)	inactive
O=C(O)/C=C(\CC(=O)O)C(=O)O	inactive
CC(C)(C)C(=O)OCOC(=O)C1N2C(=O)CC2S(=O)(=O)C1(C)C (centres undefined)	inactive
Cc1c(N)cccc1C(F)(F)F	inactive
CC(CC(C#N)(c1ccccc1)C(C)C)N(C)C (centres undefined)	inactive
CC(C)(C)c1nnc(NS(=O)(=O)c2ccccc2)s1	inactive

SMILES	Potency
Oc1ccccc1-c1nnco1	inactive
NS(=O)(=O)c1ccc(N2CCCCS2(=O)=O)cc1	inactive
Cc1ccc2ccc(Cl)cc2n1	inactive
Cc1cccc(C)c1NC(=O)c1cc(S(N)(=O)=O)c(Cl)cc1O	inactive
CC(=O)OCC(=O)[C@@]1(O)[C@H](OC(C)=O)C[C@H]2[C@@H]3CCC4=CC(=O)C=C[C@]4(C)[C@@]3(F)[C@@H](O)C[C@@]21C	inactive
CCN(CC)C(=O)C1CN2CCc3cc(OC)c(OC)cc3C2CC1OC(C)=O (centres undefined)	inactive
COC(=O)CCCCC(CCSS/C(CCO)=C(\C)N(C=O)Cc1cnc(C)nc1N)SC(C)=O (centres undefined)	inactive
COc1ccc(/C(C)=C/C(=O)O)c(OC)c1	inactive
OC1(c2ccc(Cl)cc2)CCNCC1	inactive
Cc1oc(-c2ccccc2)nc1CCC(=O)c1ccc(CC2SC(=O)NC2=O)cc1 (centres undefined)	inactive
CCN(CC)CC(=O)Oc1ccc(NC(C)=O)cc1	inactive
CCCCCC[C@@H](CCC)C(=O)O	inactive
CC(=O)c1ccc(O)c(C(N)=O)c1	inactive
COC(=O)/C=C\C(=O)OC	inactive
COc1cc(OC)nc(O[C@H](C(=O)O)C(OC)(c2ccccc2)c2ccccc2)n1	inactive
C[C@H]1C[C@@H]2[C@H]([C@@H](O)C[C@@]3(C)[C@H]2CC[C@]3(O)C(=O)CO)[C@@]2(C)C=CC(=O)C=C12	inactive
